34 molecules from PubChem BioAssay (Tox21) can be followed below.

Unmarked numbers belong to inactive results. Records with an inconclusive call do not appear. The source made the active and inactive calls. Unless noted, calls come from the whole dose curve; as a rule, active = well fitted curve in the direction sought with a large enough effect in the repeat runs; inconclusive = weak or mixed curves; inactive = no such curve, though single readings can be large; an effect the other way counts as inactive or inconclusive.

Assay [1] in a line: Human pregnane X receptor (PXR) small molecule agonists, qHTS cell viability counter screen (AID 1346977). Note: nearly all actives have a fitted effect of over 50% in size. Note: potency is the fitted concentration of half-maximal effect. The settings on record: PXR-Luc HepG2 viability, CellTiter-Fluor, 24 h; series mostly up to 92.4 µM. In outline:
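After a 5hr pre-incubation, PXR-Luc HepG2 cells received compounds plus positive control in DMSO and were kept 24hr at 37C. Cell viability was quantified by fluorescence from CellTiter-Fluor added for the final hour.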
For orientation: qHTS replaces the single test concentration by a dilution series.

Assay [2] can be described thus: Caspase-3/7 induction in HepG2 cells by small molecules, qHTS assay (AID 1346978). Note: nearly all actives have a fitted effect of over 15% in size. The settings on record: HepG2 caspase-3/7 activation, Caspase-Glo luminescence, 17 h; series mostly up to 92.4 µM. In outline: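 Wild-type HepG2 cells (2,000/well) were settled 5 h at 37 C, 5% CO2, then exposed to compounds in DMSO for 17 h. Caspase-3/7 activity was read by luminescence 30 min after adding Caspase-Glo 3/7 reagent at room temperature.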

The nature of assay [3]: Caspase-3/7 induction in CHO-K1 cells by small molecules, qHTS cell viability counter screen (AID 1346979). Note: nearly all actives have a fitted effect of over 35% in size. Note: potency is the fitted concentration of half-maximal effect. The settings on record: CellTiter-Fluor fluorescence, 17 h; series mostly up to 92.4 µM. The procedure, abridged:
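Multiplexed with Caspase-Glo 3/7 in CHO-K1 cells, this counter screen added CellTiter-Fluor after 16hr of compound exposure and recorded fluorescence 1hr later.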

A short description of assay [4]: Caspase-3/7 induction in CHO-K1 cells by small molecules, qHTS assay (AID 1346980). Note: nearly all actives have a fitted effect of over 15% in size. The settings on record: CHO-K1 caspase-3/7 induction, Caspase-Glo luminescence, 17 h; series mostly up to 92.4 µM. The procedure, abridged:
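Wild-type cells were seeded at 1,500 per well and settled 5 hr at 37 C, 5% CO2, then exposed to DMSO-dissolved compounds for 17 hr. Caspase-Glo 3/7 reagent was added, and luminescence was read after 30min at room temperature.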

A short description of assay [5]: Caspase-3/7 induction in HepG2 cells by small molecules, qHTS cell viability counter screen (AID 1346981). Note: nearly all actives have a fitted effect of over 30% in size. The settings on record: CellTiter-Fluor fluorescence, 17 h; series mostly up to 92.4 µM. The procedure, abridged:
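Fluorescence read-out of live-cell protease activity (CellTiter-Fluor) after 1 hr with reagent. This was measured in the same wells as the caspase-3/7 luminescence, on HepG2 cells exposed to DMSO-dissolved compounds for 16 hr at 37 C.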

In assay [6] the target is Nuclear receptor subfamily 1 group I member 2 (Homo sapiens) (UniProt O75469). Description: Human pregnane X receptor (PXR) small molecule agonists, qHTS assay (AID 1346982). Note: nearly all actives have a fitted effect of over 35% in size. Note: potency is the fitted concentration of half-maximal effect. The settings on record: PXR-Luc HepG2, CYP3A4 luciferase reporter, 24 h; series mostly up to 92.4 µM. In outline:
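HepG2 PXR-Luc reporter line, 5% charcoal-stripped FBS; 5 hr pre-incubation, compound (DMSO) 24 hr at 37 C/5% CO2; ONE-Glo 30 min RT; luminescence read-out.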

Assay [7] deals with Thyrotropin-releasing hormone receptor (Homo sapiens) (UniProt P34981). Description: qHTS assay to identify small molecule agonists of the thyrotropin-releasing hormone receptor (TRHR) signaling pathway (AID 1346891; calls by dose curve;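 note: HEK293 cells expressing TRHR with calcium dye readout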). The settings on record: TRHR-HEK293 calcium fluorescence, agonist mode; series mostly up to 57.6 µM. The procedure, abridged:
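Overnight-plated (18 h, 37 °C, 5% CO2) TRHR-Hek293 cells; 2 h calcium dye at 37 °C; compound in DMSO; 3-min kinetic fluorescence read.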

The target in assay [8] is Nuclear receptor subfamily 1 group I member 2 (Rattus norvegicus) (UniProt Q9R1A7). Description: Rat pregnane X receptor (rPXR) activation by small molecules, qHTS assay (AID 1346983). Note: nearly all actives have a fitted effect of over 20% in size. The settings on record: rPXR luciferase reporter cells, One-Glo luminescence, 24 h; max activation: stronger effect = higher value. In outline: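 Cell-based rPXR luciferase reporter assay, 2,000 cells per well, rested 5hr at 37 C before compound addition in DMSO, then 24 hr at 37 C. One-Glo reagent was added and luminescence read after 30 min at room temperature.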

Assay [9] has as its target Nuclear receptor subfamily 1 group I member 2 (Homo sapiens) (UniProt O75469). Description: CYP3A4 induction through human pregnane X receptor (PXR) by small molecules, qHTS assay (AID 1346984). Note: nearly all actives have a fitted effect of over 40% in size. Note: potency is the fitted concentration of half-maximal effect. The settings on record: DPX-2 HepG2 PXR, CYP3A4-luciferin luminescence, 24 h; series mostly up to 46.1 µM. The procedure, abridged:
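HepG2-derived DPX-2 line carrying PXR plus a CYP3A4-promoter luciferase reporter; cells plated 5 hr, compound-exposed 24 hr at 37C. CYP3A4 activity probed with 3uM (final) Luciferin-IPA for 3hr, then luciferase read after One-Glo.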

Assay [10] shares this target. Briefly: Human pregnane X receptor (PXR) activation by small molecules, qHTS assay (AID 1346985). Note: nearly all actives have a fitted effect of over 40% in size. Note: potency is the fitted concentration of half-maximal effect. The settings on record: DPX-2 HepG2 CYP3A4-luciferase, 24 h; series mostly up to 38.3 µM. The procedure, abridged:
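DPX-2 cells (HepG2 co-transfected with a PXR response element and a CYP3A4-promoter luciferase construct) were seeded at 2,000 per well, rested 5 hr at 37C, then exposed to DMSO-dissolved compounds for 24 hr. Activation was read as luciferase luminescence.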
% is set by controls: 0 for no effect and ±100 for the full control effect.

Nuclear receptor subfamily 1 group I member 2 (Homo sapiens), sequence (O75469 whole entry, looked up): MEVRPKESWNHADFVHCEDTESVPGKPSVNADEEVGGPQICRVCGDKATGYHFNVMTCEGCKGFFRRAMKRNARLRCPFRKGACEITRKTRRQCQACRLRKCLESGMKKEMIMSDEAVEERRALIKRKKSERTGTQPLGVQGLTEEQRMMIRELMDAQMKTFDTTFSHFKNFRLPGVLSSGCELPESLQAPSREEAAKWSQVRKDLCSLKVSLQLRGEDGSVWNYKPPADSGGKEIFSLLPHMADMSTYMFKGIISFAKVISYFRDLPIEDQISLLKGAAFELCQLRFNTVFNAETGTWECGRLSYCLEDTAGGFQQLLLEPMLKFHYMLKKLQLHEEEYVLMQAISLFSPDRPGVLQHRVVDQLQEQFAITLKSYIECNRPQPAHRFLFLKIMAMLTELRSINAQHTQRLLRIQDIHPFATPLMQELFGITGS
Thyrotropin-releasing hormone receptor (Homo sapiens), sequence (P34981 whole entry, looked up): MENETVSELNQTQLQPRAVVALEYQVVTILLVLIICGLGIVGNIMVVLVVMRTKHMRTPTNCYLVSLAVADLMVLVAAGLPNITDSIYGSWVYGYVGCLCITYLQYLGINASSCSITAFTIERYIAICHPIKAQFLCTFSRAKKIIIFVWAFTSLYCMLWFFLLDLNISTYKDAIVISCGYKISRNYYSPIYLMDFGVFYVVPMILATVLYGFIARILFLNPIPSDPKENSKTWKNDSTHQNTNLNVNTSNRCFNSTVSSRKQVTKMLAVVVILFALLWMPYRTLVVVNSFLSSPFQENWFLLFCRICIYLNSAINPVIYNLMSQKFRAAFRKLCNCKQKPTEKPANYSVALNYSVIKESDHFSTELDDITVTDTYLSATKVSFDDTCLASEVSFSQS
Nuclear receptor subfamily 1 group I member 2 (Rattus norvegicus), sequence (Q9R1A7 whole entry, looked up): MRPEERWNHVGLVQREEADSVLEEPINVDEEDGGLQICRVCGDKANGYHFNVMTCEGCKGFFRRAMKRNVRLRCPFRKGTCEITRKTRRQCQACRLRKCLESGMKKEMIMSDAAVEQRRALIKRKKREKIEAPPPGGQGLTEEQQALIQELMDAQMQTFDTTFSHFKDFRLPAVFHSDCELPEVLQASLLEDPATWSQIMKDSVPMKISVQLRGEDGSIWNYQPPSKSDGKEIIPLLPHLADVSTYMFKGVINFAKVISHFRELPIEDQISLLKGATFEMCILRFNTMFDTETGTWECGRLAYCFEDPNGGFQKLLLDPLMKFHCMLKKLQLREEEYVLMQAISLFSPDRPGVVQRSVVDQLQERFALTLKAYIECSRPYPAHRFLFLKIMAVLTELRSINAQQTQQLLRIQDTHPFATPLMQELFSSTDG

`N#CSCC(=O)O`: the Potency entry in assay [1], in [2], in [3], in [5] and in assay [6] was “inactive” each time. Further, the molecule was classed as inactive in [4].
For the molecule `O=CCCc1ccccc1`, the Potency entry in [1], in [2], in assay [3] and in assay [5] was “inactive” in each case. The result in [4] was inactive.
Take `Nc1ccc(Oc2ccc(N)c(N)c2)cc1`: the Potency result in assay [7] and in assay [2] was “inactive” throughout. Besides, the figures for the Potency in assay [3] and in assay [6] were 61.1 µM (active) and 19.3 µM (active), respectively. Moreover, in assay [4], the molecule was classed as inactive.
Turning to `COc1cc(N)c(Cl)cc1C(=O)NC1CCN(Cc2ccccc2)CC1`, the Potency entry in [7], in assay [2], in assay [3], in [5], in assay [6] and in [9] was “inactive” throughout. In assay [10], the Potency entry was “inactive”. In addition, the max activation in [8] is -4.93%.
As to `Cc1cc2nc(N)sc2cc1C`, the Potency entry in [1], in assay [2], in [3] and in assay [5] was “inactive” each time. Also, the molecule was called inactive in assay [4]. For the same molecule, the Potency in assay [6] was 27.6 µM (active).
With `Cc1cc(NS(=O)(=O)c2ccc(N)cc2)nc(C)n1`, the Potency result in [7], in assay [2], in assay [3], in [5], in [6] and in [9] was “inactive” each time. Further, in assay [10], the Potency result is “inactive”. The outcome in [4] was inactive. For the same molecule, in assay [8], the max activation is 1.05%.
Regarding `C=CC(C)(O)CC/C=C(\C)CCC=C(C)C` (stereo unspecified), the Potency entry in assay [7], in assay [2], in assay [3], in assay [5], in assay [6] and in assay [9] was “inactive” in each case. Besides, the Potency entry in assay [10] is “inactive”. For the same molecule, the max activation in assay [8] was 3.74%.
For `CCN(O)CC`, the figures for the Potency in assay [1], in assay [3] and in assay [6] were 30 µM (active), 26.7 µM (active) and 59.8 µM (active), respectively. Also, the Potency entry in [2] and in [5] was “inactive” throughout. Further, the call in assay [4] was inactive.
Take `CCCCCCCCc1ccc(S(=O)(=O)O)cc1`: the Potency entry in assay [1], in assay [2], in assay [3], in [5] and in assay [6] was “inactive” throughout. Besides, in assay [4], the call was inactive.
Take `CN(CCCN1c2ccccc2CCc2ccccc21)CC(=O)c1ccc(Cl)cc1`: the Potency entry in assay [7], in [2] and in [5] was “inactive” in each case. In addition, the outcome in assay [4] was inactive. The figures for the Potency in assay [6], in assay [9] and in [10] were 18.8 µM (active), 25.1 µM (active) and 22.4 µM (active), respectively.
Regarding `CC(C)NC[C@@H](O)COc1cccc2ccccc12`, the Potency result in [1], in assay [2], in assay [3] and in [5] was “inactive” in each case. The outcome in assay [4] was inactive.
With `CC(C)(C)c1ccc(OC(=O)c2ccccc2O)cc1`, the Potency result in assay [1], in [2], in assay [3] and in assay [5] was “inactive” in each case. For the same molecule, the molecule was classed as inactive in [4].
For `CC(C)CCCCCCc1ccc(OCCOCCO)cc1`, the Potency result in assay [1], in assay [2], in assay [3] and in assay [5] was “inactive” each time. Also, the molecule was called inactive in assay [4]. Also, the Potency in assay [6] was 97.2 µM (active).
As for `Cc1ccc([N+](=O)[O-])c(N)c1`, the Potency entry in assay [7] and in assay [2] was “inactive” each time. In assay [4], the result was inactive. Besides, the Potency in [6] is 66.9 µM (active).
On to `CCOc1ccc(OCC)c(Cl)c1`, for which the Potency entry in assay [7], in assay [2], in assay [5] and in [6] was “inactive” in each case. In addition, in assay [4], the outcome was inactive.
On to `CCOC(=O)[C@H](CCc1ccccc1)N[C@@H](C)C(=O)N1Cc2cc(OC)c(OC)cc2C[C@H]1C(=O)O`, for which the Potency result in [7], in [2], in [3], in [5], in [6] and in [9] was “inactive” each time. For the same molecule, in assay [8], the max activation is -0.0593%.
Take `CCCOCCC`: the Potency result in [1], in assay [2], in [3], in assay [5] and in [6] was “inactive” in each case. Moreover, the result in assay [4] was inactive.
Regarding `NC(Cc1ccc(F)cc1)C(=O)O` (stereo unspecified), the activation in assay [7] is 0.148% [at 5.23 µM]. Also, the caspase activation in assay [2] was 0.163% [at 8.39 µM]. Further, the caspase-3/7 activation in [4] was 2.35% [at 8.39 µM]. Further, in assay [5], the activity change, negative = cytotoxicity is -1.98% [at 8.39 µM].
Turning to `CC(C)c1ccccc1`, the Potency entry in assay [1], in assay [2], in assay [3], in assay [5] and in assay [6] was “inactive” each time. Further, the outcome in assay [4] was inactive.
Consider `C=CCCC=C`, for which the Potency result in assay [7], in [2], in assay [3], in assay [5] and in assay [6] was “inactive” throughout.
Regarding `CCCN(CCC)C(=O)C(CCC(=O)O)NC(=O)c1ccccc1` (stereo unspecified), the Potency result in [7], in assay [2], in [3], in [5], in [6] and in [9] was “inactive” each time. In assay [10], the Potency result is “inactive”. Besides, in assay [4], the molecule was called inactive. The max activation in assay [8] is 0.444%.
For `CC(C)CC(=O)OCc1ccccc1`, the Potency result in assay [7], in [2], in [3] and in assay [5] was “inactive” in each case.
Consider `O=C(CCCl)NCc1ccccc1`, for which the Potency entry in assay [7], in assay [2], in assay [3], in [5] and in assay [6] was “inactive” each time.
In the case of `CCCS(=O)c1ccc2nc(NC(=O)OC)[nH]c2c1` (stereo unspecified), the Potency entry in assay [7], in [2] and in assay [5] was “inactive” in each case. In addition, the molecule was classed as inactive in [4].
Turning to `O=C1CCC(C2CCCCC2)CC1`, the Potency entry in assay [1], in assay [2], in assay [3] and in assay [5] was “inactive” each time. In addition, in [4], the result was inactive.
With `O=C1CCN(c2ccccc2)N1`, the Potency entry in assay [1], in assay [2], in assay [3] and in assay [5] was “inactive” each time. In assay [4], the result was inactive.
For `CCN1CC(CCN2CCOCC2)C(c2ccccc2)(c2ccccc2)C1=O` (stereo unspecified), the Potency entry in assay [7], in [2], in assay [5], in assay [6] and in assay [9] was “inactive” each time. For the same molecule, the outcome in assay [4] was inactive. In addition, the max activation in assay [8] was 9.94%.
As for `CCCCNC(=S)NCCCC`, the Potency result in assay [7], in assay [2] and in assay [5] was “inactive” each time. Besides, the Potency in assay [6] is 34.4 µM (active).
For `COc1cc2c(cc1N)oc1ccccc12`, the Potency entry in assay [7], in assay [2] and in assay [5] was “inactive” in each case. Also, in assay [6], the Potency is 27.9 µM (active).
With `CCOc1ccc(NC(N)=O)cc1`, the Potency entry in assay [7], in assay [2], in assay [5] and in assay [6] was “inactive” throughout. In addition, the outcome in assay [4] was inactive.
On to `CC(CNC1CCCCC1)OC(=O)c1ccccc1` (stereo unspecified), for which the Potency result in assay [1], in assay [2], in assay [3] and in assay [5] was “inactive” throughout. For the same molecule, the outcome in assay [4] was inactive.
Regarding `NC(=O)NS(=O)(=O)c1ccc(Cl)cc1`, the Potency entry in assay [7], in assay [2], in [5] and in assay [6] was “inactive” each time.
For the molecule `CCN(CCCc1ccccc1)CCCc1ccccc1`, the Potency entry in [7], in assay [2], in [3], in assay [5], in [9] and in assay [10] was “inactive” each time. The max activation in [8] was -0.276%.
Take `O=Cc1ccc(O)c(O)c1O`: the Potency result in assay [7], in assay [2] and in assay [6] was “inactive” in each case. For the same molecule, the outcome in [4] was inactive.
